Measurements reported in the supplement of paper PMC6555819.

Assays:
Experiment in all cases: PBM binding z-score (relative to random genomic background probes); higher = stronger binding; sequences stand for … in GC…GCGATTGACAGCGTAGAATGAAGG
[1] = system: RARb homodimer (NR concentration 270 nM)
How it was run: (§1)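 Scanned fluorescence from custom Agilent 4×180K protein-binding microarrays was regression-normalized. Binding z-scores use random background probes as reference. Ligand-free nuclear receptor dimers were incubated on the arrays for 1 h and detected with antibodies against each partner (one per run).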

[2] = system: RARg:RXRa (NR concentration 270 nM, RXRa partner concentration 90 nM)
How it was run: as §1

[3] = system: RARg homodimer (NR concentration 270 nM)
How it was run: as §1

[4] = system: RXRa DBDmut IVT, anti-RXR (DBD mutation: RXRa K156A/R161A, NR concentration 90 nM)
How it was run: as §1

[5] = system: RXRa homodimer (NR concentration 180 nM)
How it was run: as §1

[6] = system: THRa:RXRa (NR concentration 90 nM, RXRa partner concentration 90 nM)
How it was run: as §1

[7] = system: THRa homodimer (NR concentration 90 nM)
How it was run: as §1

[8] = system: VDR:RXRa (NR concentration 270 nM, RXRa partner concentration 90 nM)
How it was run: as §1

[9] = system: VDR homodimer (NR concentration 270 nM)
How it was run: as §1

Sequence: CAAACTAGGTCACGAAATGTCAAAGTCGAATGAC
- PBM binding z-score [1]: 3.6
- PBM binding z-score [2]: 4.86
- PBM binding z-score [3]: 5.58
- PBM binding z-score [4]: 2.02
- PBM binding z-score [5]: 3.79
- PBM binding z-score [6]: 3.51
- PBM binding z-score [7]: 1.5
- PBM binding z-score [8]: 3.47
- PBM binding z-score [9]: 1.1

Sequence: CGAACGAGGGGATGAGTTGATAGCAAATGCCGAT
- PBM binding z-score [1]: -0.429
- PBM binding z-score [2]: -0.0531
- PBM binding z-score [3]: 0.201
- PBM binding z-score [4]: 0.534
- PBM binding z-score [5]: 0.0402
- PBM binding z-score [6]: -0.246
- PBM binding z-score [7]: -0.206
- PBM binding z-score [8]: -0.189
- PBM binding z-score [9]: 0.579

Sequence: TGAATGAAGTTATAAGATCAGGGAACGTTGCAAA
- PBM binding z-score [1]: -0.946
- PBM binding z-score [2]: -0.0858
- PBM binding z-score [3]: -0.101
- PBM binding z-score [4]: -0.953
- PBM binding z-score [5]: -0.319
- PBM binding z-score [6]: -0.471
- PBM binding z-score [7]: -0.931
- PBM binding z-score [8]: -0.457
- PBM binding z-score [9]: -0.524

Sequence: GCTTACGGGTCATAGGTTATAGCATGAATAGAAT
- PBM binding z-score [1]: 2.49
- PBM binding z-score [2]: 4.99
- PBM binding z-score [3]: 3.83
- PBM binding z-score [4]: 2.34
- PBM binding z-score [5]: 6.22
- PBM binding z-score [6]: 2.9
- PBM binding z-score [7]: 0.18
- PBM binding z-score [8]: 3.91
- PBM binding z-score [9]: 0.952

Sequence: CCTTACGGGTCTCTGACAGGTTATAGCATTTGGA
- PBM binding z-score [1]: -0.0333
- PBM binding z-score [2]: 0.29
- PBM binding z-score [3]: 0.275
- PBM binding z-score [4]: 0.321
- PBM binding z-score [5]: 0.277
- PBM binding z-score [6]: 0.0789
- PBM binding z-score [7]: -0.175
- PBM binding z-score [8]: -0.307
- PBM binding z-score [9]: -0.188

Sequence: CCTAGCAGGCCAGGGTCCCTCAAGCATTTCGCTT
- PBM binding z-score [1]: -0.427
- PBM binding z-score [2]: -0.683
- PBM binding z-score [3]: -0.827
- PBM binding z-score [4]: -1.15
- PBM binding z-score [5]: -0.657
- PBM binding z-score [6]: -0.281
- PBM binding z-score [7]: -0.649
- PBM binding z-score [8]: -0.596
- PBM binding z-score [9]: -0.542

Sequence: TCATATAGGTAAACAGGTGAAGGTCCGTAAGTTA
- PBM binding z-score [1]: 0.91
- PBM binding z-score [2]: 0.737
- PBM binding z-score [3]: 0.389
- PBM binding z-score [4]: 1.36
- PBM binding z-score [5]: 0.85
- PBM binding z-score [6]: 0.707
- PBM binding z-score [7]: 0.377
- PBM binding z-score [8]: 0.989
- PBM binding z-score [9]: 0.32

Sequence: CAAACTAGGTCACAGAGGTCACAGTCCGTGCGTA
- PBM binding z-score [1]: 5.65
- PBM binding z-score [2]: 7.17
- PBM binding z-score [3]: 7.58
- PBM binding z-score [4]: 2.76
- PBM binding z-score [5]: 7.39
- PBM binding z-score [6]: 4.67
- PBM binding z-score [7]: 3.58
- PBM binding z-score [8]: 7.66
- PBM binding z-score [9]: 6.14

Sequence: CTACCAAGGTGAACAACGTCGTTGATTACTATTC
- PBM binding z-score [1]: 0.607
- PBM binding z-score [2]: 0.832
- PBM binding z-score [3]: 0.962
- PBM binding z-score [4]: 0.685
- PBM binding z-score [5]: 0.887
- PBM binding z-score [6]: 1.79
- PBM binding z-score [7]: 0.72
- PBM binding z-score [8]: 0.38
- PBM binding z-score [9]: -0.472

Sequence: CCGACTGGGGCATAAGGCTACCATAAGCCAGCCC
- PBM binding z-score [1]: 0.172
- PBM binding z-score [2]: -0.0263
- PBM binding z-score [3]: 0.171
- PBM binding z-score [4]: -0.797
- PBM binding z-score [5]: -0.16
- PBM binding z-score [6]: -0.225
- PBM binding z-score [7]: -0.406
- PBM binding z-score [8]: -0.694
- PBM binding z-score [9]: -0.345

Sequence: TCATATAGGTCAATGCTAGGTGAAAGTCCGATCT
- PBM binding z-score [1]: 3.86
- PBM binding z-score [2]: 5.46
- PBM binding z-score [3]: 5.11
- PBM binding z-score [4]: 2.09
- PBM binding z-score [5]: 4.2
- PBM binding z-score [6]: 3.7
- PBM binding z-score [7]: 0.903
- PBM binding z-score [8]: 2.9
- PBM binding z-score [9]: 0.879

Sequence: TAGCCTAGGTCATGCGCCAGTATACCACGCGAAC
- PBM binding z-score [1]: 2.94
- PBM binding z-score [2]: 3.96
- PBM binding z-score [3]: 4.3
- PBM binding z-score [4]: 0.931
- PBM binding z-score [5]: 3.24
- PBM binding z-score [6]: 3
- PBM binding z-score [7]: 1.31
- PBM binding z-score [8]: 2.01
- PBM binding z-score [9]: 0.653

Sequence: CCTACTGGGACAAAAAGGTCATTGATGCCGATAA
- PBM binding z-score [1]: 4.37
- PBM binding z-score [2]: 4.68
- PBM binding z-score [3]: 4.48
- PBM binding z-score [4]: 1.21
- PBM binding z-score [5]: 5.22
- PBM binding z-score [6]: 3.31
- PBM binding z-score [7]: 0.878
- PBM binding z-score [8]: 4.78
- PBM binding z-score [9]: 3.69

Sequence: TCATATAGGTAAACAGGTGTAAGTCCGTAAGTTA
- PBM binding z-score [1]: 0.165
- PBM binding z-score [2]: 0.307
- PBM binding z-score [3]: 0.308
- PBM binding z-score [4]: 1.57
- PBM binding z-score [5]: 0.982
- PBM binding z-score [6]: 0.356
- PBM binding z-score [7]: 0.324
- PBM binding z-score [8]: 1.6
- PBM binding z-score [9]: 0.657

Sequence: TCATATAGGTAAAAGGTGAAAGTCGGTGTGGTAA
- PBM binding z-score [1]: 2.06
- PBM binding z-score [2]: 2.24
- PBM binding z-score [3]: 1.17
- PBM binding z-score [4]: 1.87
- PBM binding z-score [5]: 2.96
- PBM binding z-score [6]: 1.77
- PBM binding z-score [7]: 0.633
- PBM binding z-score [8]: 1.82
- PBM binding z-score [9]: 0.737

Sequence: CCTTACGGGTCACTGACAGGTTATAGTATTTGGA
- PBM binding z-score [1]: 3.11
- PBM binding z-score [2]: 5.61
- PBM binding z-score [3]: 4.34
- PBM binding z-score [4]: 1.85
- PBM binding z-score [5]: 5.18
- PBM binding z-score [6]: 3.04
- PBM binding z-score [7]: 0.562
- PBM binding z-score [8]: 3.85
- PBM binding z-score [9]: 1.17

Sequence: GCTGCTAGGTCAACGGATGGTCAGCTAAAGCTCG
- PBM binding z-score [1]: 3.51
- PBM binding z-score [2]: 4.98
- PBM binding z-score [3]: 5.24
- PBM binding z-score [4]: 1.17
- PBM binding z-score [5]: 2.82
- PBM binding z-score [6]: 2.51
- PBM binding z-score [7]: 0.887
- PBM binding z-score [8]: 0.92
- PBM binding z-score [9]: 0.0371

Sequence: TCAGACAGATGAAGGTAACTCAGGTACGCAGTCG
- PBM binding z-score [1]: -0.403
- PBM binding z-score [2]: 0.326
- PBM binding z-score [3]: 0.197
- PBM binding z-score [4]: 1.34
- PBM binding z-score [5]: 0.965
- PBM binding z-score [6]: 1.03
- PBM binding z-score [7]: -0.261
- PBM binding z-score [8]: 0.608
- PBM binding z-score [9]: 0.0374
